About 18,000 (9%) of roughly 200,000 compounds were called active. Cut-off read from the data, not from the text of the source: active = inhibition above about 50%; inactive = the rest. This excerpt belongs to a sample that is enriched for actives.
experiment: Leishmania major promastigote growth inhibition, primary screen (AID 1063); details: Leishmania major promastigotes, resazurin fluorescence viability; at 10 µM; active compounds read high;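 note: promastigotes grown with compound for 44 hours at 28 °C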

Row | Compound | inhibition
1 | COc1ccccc1OCCNc1cc(N2CCOCC2)ccc1[N+](=O)[O-] | 2.32% (inactive)
2 | CCNS(=O)(=O)c1ccc(NC(=O)c2cncc(Br)c2)cc1 | 50.3% (active)
3 | CC(C)n1c(-c2ccncc2)n[nH]c1=S | -1.76% (inactive)
4 | CCC1CCc2c(sc(NC(C)=O)c2C#N)C1 (stereo unspecified) | -3.49% (inactive)
5 | O=C(Nn1c(-c2ccccc2)nc2ccccc2c1=O)c1ccc([N+](=O)[O-])cc1 | -4.12% (inactive)
6 | O=C(CSc1ccc(C(F)(F)F)cc1[N+](=O)[O-])NCCOc1ccccc1 | -4.83% (inactive)
7 | Nc1cc(C(F)(F)F)ccc1N1CCOCC1 | 0.97% (inactive)
8 | Cc1cccc(C)c1OCC(O)CN1CCCCC1 (stereo unspecified) | -0.13% (inactive)
9 | O=c1cc(N2CCCCC2)c(-c2ccccc2)nn1Cc1cccc(F)c1 | 16.7% (inactive)
10 | Cc1ccccc1NCC(=O)N/N=C\c1ccc([N+](=O)[O-])s1 | 101% (active)
11 | C=CCn1c(CCNC(=O)c2ccccc2F)nnc1SCC(=O)Nc1ccc(OC)cc1 | 3.89% (inactive)
12 | Cc1c(C=O)c2ccccc2n1CC(=O)O | -9.42% (inactive)
13 | Nc1nc(-c2sc3nc4c(cc3c2N)CCCC4)nc(N2CCOCC2)n1 | 47% (inactive)
14 | CC(=O)NC1=NN(C(C)=O)C(C)(c2ccc(Cl)s2)S1 (stereo unspecified) | 37.2% (inactive)
15 | O=C(c1ccc(Cl)cc1)c1ccc(OCC(O)CN2CCCCC2)cc1 (stereo unspecified) | 99.2% (active)
16 | N#Cc1nc(Cc2ccccc2)oc1NCCc1ccccc1 | 0.9% (inactive)
17 | O=S(=O)(Nc1ccccn1)c1cccc(S(=O)(=O)c2ccc(Cl)cc2)c1 | -10.8% (inactive)
18 | O=S(=O)(Nc1ncccn1)c1ccc(NS(=O)(=O)c2cccc(Cl)c2Cl)cc1 | -9.09% (inactive)
19 | Cc1ccc(-c2cn3cc(C)ccc3n2)cc1 | 87.7% (active)
20 | O=[N+]([O-])c1ccc(N2CCN(S(=O)(=O)c3ccc4ccccc4c3)CC2)cc1NCc1ccco1 | -0.79% (inactive)
21 | COC(=O)c1c(C)[nH]c(C)c1-c1ccc([N+](=O)[O-])cc1 | 12.6% (inactive)

Row | Compound | inhibition
22 | COc1ccc2ccccc2c1CNc1nnnn1C | 1.31% (inactive)
23 | Cc1ccc(N2C(=O)C3CC3C2=O)cc1 (stereo unspecified) | -5.37% (inactive)
24 | CCOc1ccccc1C1CC(c2ccccc2)Nc2nc(N)nn21 (stereo unspecified) | -1.13% (inactive)
25 | CC(C)(C)C(=O)Cn1c(NCCO)nc2ccccc21 | -7.58% (inactive)
26 | Cc1cc([N+](=O)[O-])nn1CC(=O)Nc1ccc(Cc2ccncc2)cc1 | -0.44% (inactive)
27 | O=C1CSC(c2ccccc2)N1c1nc(-c2ccc(Cl)cc2Cl)cs1 (stereo unspecified) | -6.37% (inactive)
28 | O=[N+]([O-])c1ccc(N2CCN(CC(O)COc3ccccc3)CC2)cc1 (stereo unspecified) | 32.1% (inactive)
29 | CC(OC(=O)CN1C(=O)C2CCCCC2C1=O)C(=O)Nc1ncc(Cl)cc1Cl (stereo unspecified) | -6.88% (inactive)
30 | Cc1cc(C(=O)OC(C)C(=O)Nc2cccc(S(=O)(=O)N3CCOCC3)c2)c(C)o1 (stereo unspecified) | 99.7% (active)
31 | O=C(CSc1ccc(/C=N/NC(=O)c2cccc(F)c2)o1)Nc1ccccc1 | -5.63% (inactive)
32 | COc1cccc(-n2c(=S)[nH]c3c(oc4ccccc43)c2=O)c1 | -1.14% (inactive)
33 | CCCCCOC(=O)NCCOC(=O)Nc1ccc(C(=O)OCC)cc1 | 59.2% (active)
34 | O=[N+]([O-])c1ccccc1Nc1ccc(O)cc1 | 5.07% (inactive)
35 | CCOC(=O)CN/C=C(\C#N)c1ccc(F)cc1 | -7.97% (inactive)
36 | COc1cc(CNC2CCCC2)c(Br)cc1OCc1ccccc1 | 35.4% (inactive)
37 | Cc1cc(C)cc(NC(=S)NCCc2c[nH]c3ccccc23)c1 | 10.6% (inactive)
38 | COc1ccc2[nH]c(=O)c(CNc3ccc(C)c(C)c3)cc2c1 | 98.6% (active)
39 | O=c1cc(CN2CCN(c3cccc(Cl)c3)CC2)c2cc3c(cc2o1)CCCC3 | 5.66% (inactive)
40 | CCOC(=O)N/N=C/c1cccnc1 | 1.46% (inactive)
41 | O=C(COc1ccccc1[N+](=O)[O-])NC1CC1 | -4.5% (inactive)
42 | CCNC(=O)COc1cc(C)c(Br)c(C)c1 | -1.41% (inactive)

Row | Compound | inhibition
43 | CN1CCN(c2ccc([N+](=O)[O-])c(Sc3nc4ccccc4[nH]3)c2)CC1 | 57% (active)
44 | Cc1ccnc(NC(=O)CCCOc2ccccc2)c1 | -3.55% (inactive)
45 | COc1ccc(CN(C(=O)c2cccs2)c2nccs2)cc1OC | 0.69% (inactive)
46 | CCN(c1ccccc1)S(=O)(=O)c1ccc(C(=O)Nc2nccs2)cc1 | 72.2% (active)
47 | CCOC(=O)N1CCN(CCC(=O)Nc2cc(OC)ccc2OC)CC1 | -3.46% (inactive)
48 | S=c1[nH]nc(-c2cccs2)n1/N=C/c1cccs1 | -14.7% (inactive)
49 | COc1cccc(OCCOc2cccc(/C=N/n3cnnc3)c2)c1 | 3.61% (inactive)
50 | COc1ccc(NC(=S)NCC2CCN(c3ccc(OC)cc3)C2)cc1 (stereo unspecified) | 74.9% (active)
51 | CSc1cc(C)[nH]c(=O)n1 | -7.37% (inactive)
52 | CCc1ccc(N2CC(O)=C(c3nc4ccccc4c(=O)[nH]3)C2=N)cc1 | -1.01% (inactive)
53 | CCOc1ccc(CCN2C(=O)c3cccnc3C2=O)cc1OCC | -10.8% (inactive)
54 | Cc1cc(C#N)c(SCC(N)=O)nc1-c1ccc(F)cc1 | 2.96% (inactive)
55 | CN1CCC(=NNC(=O)CN(c2cccc(Cl)c2)S(C)(=O)=O)CC1 | -4.77% (inactive)
56 | Cc1ccc(C(=O)N/C(=C\c2ccco2)C(=O)N2CCSCC2)cc1C | 10.4% (inactive)
57 | CCN1CCN(CCNC(=O)c2ccc(/C=C3/Sc4ccccc4N(Cc4cccc(C)c4)C3=O)cc2)CC1 | 101% (active)
58 | COc1ccc(O)c(C(=O)c2cnc3onc(C(C)C)c3c2)c1 | -0.73% (inactive)
59 | CCN(CC(=O)NCCc1ccccc1)S(=O)(=O)c1ccc(C)cc1 | 48% (inactive)
60 | Cc1cccc(N(C(=O)c2ccc(CN3CCOCC3)o2)C(C(=O)NC2CCCCC2)c2ccc(F)cc2)c1 (stereo unspecified) | -5.01% (inactive)
61 | CCCC(O)(CCC)C(=O)NN(C(=O)CCl)c1cccc(C)c1 | 82.9% (active)

— PubChem BioAssay AID1063 (University of Pittsburgh Molecular Library Screening Center, 2008)
